This note sets out measurements from publication PMC8384837, “Expanding the binding specificity for RNA recognition by a PUF domain”.

Test in all cases: yeast three-hybrid, YBZ-1, SC-Leu-His + 0.5 mM 3-AT, 4 days
Conditions in all cases: tags: N-Gal4 AD-HA kept; label: inside an RPR1-promoter hybrid RNA with tandem MS2 sites; ssRNA

One experiment deals with T1, PUM1 PUF domain R6-HFR (Homo sapiens, UniProt Q14671 828-1176, N1043H;Y1044F;Q1047R).
T1 sequence: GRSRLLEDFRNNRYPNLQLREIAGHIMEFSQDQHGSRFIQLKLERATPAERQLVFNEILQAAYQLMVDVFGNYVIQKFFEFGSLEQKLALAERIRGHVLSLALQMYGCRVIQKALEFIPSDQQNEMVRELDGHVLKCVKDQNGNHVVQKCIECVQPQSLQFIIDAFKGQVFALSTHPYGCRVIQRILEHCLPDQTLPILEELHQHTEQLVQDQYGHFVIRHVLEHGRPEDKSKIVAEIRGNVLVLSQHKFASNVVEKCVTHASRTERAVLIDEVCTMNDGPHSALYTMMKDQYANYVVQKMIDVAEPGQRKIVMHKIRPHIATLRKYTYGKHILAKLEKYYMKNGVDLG
The method, boiled down:
(§1)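 Matching RNA elements and Pumilio-1 PUF domain libraries, randomized at the three base-contacting residues of every repeat, were co-expressed from a centromeric plasmid in strain YBZ-1 (LexA–MS2 coat fusion, HIS3 reporter). The repeat regions were PCR-amplified and Illumina-sequenced from cells grown four days on SC-Leu (input) or SC-Leu-His + 0.5 mM 3-AT (selection). The interaction score is the log change in variant frequency from input to selection. It is computed in log2, with a pseudocount of 1 for absent variants.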

A further experiment has as its target PUM1 PUF domain R7-RRC (Homo sapiens, UniProt Q14671 828-1176, S1079R;N1080R;E1083C). The method in brief: as §1
The target of a further experiment is PUM1 PUF domain R3-APL (Homo sapiens, UniProt Q14671 828-1176, C935A;R936P;Q939L). The method in brief: as §1
A further experiment addresses PUM1 PUF domain R4-SRL (Homo sapiens, UniProt Q14671 828-1176, N971S;H972R;Q975L). The method in brief: as §1
For another experiment, the target named is PUM1 PUF domain R4-YRL (Homo sapiens, UniProt Q14671 828-1176, N971Y;H972R;Q975L). The method, boiled down: as §1
The target in the next experiment is PUM1 PUF domain R5-QRK (Homo sapiens, UniProt Q14671 828-1176, C1007Q;Q1011K). The method, boiled down:
as §1

The target in another experiment is PUM1 PUF domain R8-RHG (Homo sapiens, UniProt Q14671 828-1176, N1122R;Y1123H;Q1126G). The method, boiled down:
as §1

For another experiment, the target named is T2, PUM1 PUF domain R6-RFC (Homo sapiens, UniProt Q14671 828-1176, N1043R;Y1044F;Q1047C).
T2 sequence: T1 sequence with H216R, R220C
The method in brief: as §1

A further experiment deals with PUM1 PUF domain R8-TWK (Homo sapiens, UniProt Q14671 828-1176, N1122T;Y1123W;Q1126K). The method in brief: as §1
A further experiment concerns the target T3, PUM1 PUF domain R6-KWK (Homo sapiens, UniProt Q14671 828-1176, N1043K;Y1044W;Q1047K).
T3 sequence: T1 sequence with H216K, F217W, R220K
The method in brief:
as §1

The next experiment addresses PUM1 PUF domain R8-LYW (Homo sapiens, UniProt Q14671 828-1176, N1122L;Q1126W). The method, boiled down:
as §1

For another experiment, the target named is PUM1 PUF domain R5-KST (Homo sapiens, UniProt Q14671 828-1176, C1007K;R1008S;Q1011T). The method, boiled down:
as §1

The target in the next experiment is PUM1 PUF domain R5-RPD (Homo sapiens, UniProt Q14671 828-1176, C1007R;R1008P;Q1011D). The method in brief: as §1
The target of the next experiment is PUM1 PUF domain R5-RNW (Homo sapiens, UniProt Q14671 828-1176, C1007R;R1008N;Q1011W). The method in brief:
as §1

The next experiment has as its target PUM1 PUF domain R5-RHQ (Homo sapiens, UniProt Q14671 828-1176, C1007R;R1008H). The method in brief:
as §1

The next experiment concerns the target T4, PUM1 PUF domain R6-IFS (Homo sapiens, UniProt Q14671 828-1176, N1043I;Y1044F;Q1047S).
T4 sequence: T1 sequence with H216I, R220S
The method, boiled down:
as §1

For another experiment, the target named is PUM1 PUF domain R1-GGQ (Homo sapiens, UniProt Q14671 828-1176, S863G;R864G). The method in brief: as §1
The next experiment addresses PUM1 PUF domain R3-RIG (Homo sapiens, UniProt Q14671 828-1176, C935R;R936I;Q939G). The method in brief:
as §1

A further experiment concerns the target PUM1 PUF domain R3-WCL (Homo sapiens, UniProt Q14671 828-1176, C935W;R936C;Q939L). The method in brief: as §1
Another experiment deals with PUM1 PUF domain R2-LWV (Homo sapiens, UniProt Q14671 828-1176, N899L;Y900W;Q903V). The method in brief:
as §1

Residue numbers refer to the chain shown, from its start.

Chain of PUM1 PUF domain R8-TWK (Q14671 828-1176 N1122T/Y1123W/Q1126K): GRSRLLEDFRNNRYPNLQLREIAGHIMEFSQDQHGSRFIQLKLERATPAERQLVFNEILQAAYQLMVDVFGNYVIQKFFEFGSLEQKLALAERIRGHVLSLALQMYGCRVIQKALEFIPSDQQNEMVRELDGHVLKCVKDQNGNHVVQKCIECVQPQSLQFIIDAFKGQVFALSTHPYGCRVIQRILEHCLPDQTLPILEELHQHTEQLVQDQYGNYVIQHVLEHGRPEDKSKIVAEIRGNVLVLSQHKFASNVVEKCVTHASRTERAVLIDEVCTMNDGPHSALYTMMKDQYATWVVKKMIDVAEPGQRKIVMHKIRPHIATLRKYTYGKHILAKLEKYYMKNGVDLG

On to “GGCUAGAACUAGUGGAUCCCCCGGCGCCCGGCGGCUCGAGCCCGGGUAAGUGCAAAUAGUCUGCAUGCCGCCGGGCGCCAUGCCUGCAGGUCGACUCUAGAAAACAUG”, for which the binding signal with PUM1 PUF domain R6-HFR was 2.56 log2 enrichment (interaction score).
For the sequence “GGCUAGAACUAGUGGAUCCCCCGGCGCCCGGCGGCUCGAGCCCGGGUAAGUCUAAAUAGUCUGCAUGCCGCCGGGCGCCAUGCCUGCAGGUCGACUCUAGAAAACAUG”, in the experiment with PUM1 PUF domain R7-RRC, the binding signal was 4.91 log2 enrichment (interaction score).
With “GGCUAGAACUAGUGGAUCCCCCGGCGCCCGGCGGCUCGAGCCCGGGUAAGUGUAAAUAGUCUGCAUGCCGCCGGGCGCCAUGCCUGCAGGUCGACUCUAGAAAACAUG”, the binding signal is 3.04 log2 enrichment (interaction score) with PUM1 PUF domain R3-APL; 3.87 log2 enrichment (interaction score) with PUM1 PUF domain R4-SRL; 3.01 log2 enrichment (interaction score) with PUM1 PUF domain R4-YRL; 2.97 log2 enrichment (interaction score) with PUM1 PUF domain R5-QRK; 4.31 log2 enrichment (interaction score) with PUM1 PUF domain R8-RHG; 4.13 log2 enrichment (interaction score) in the experiment with PUM1 PUF domain R6-RFC. Moreover, the binding signal with PUM1 PUF domain R8-TWK is 5.8 log2 enrichment (interaction score); with PUM1 PUF domain R6-HFR, 6.79 log2 enrichment (interaction score); in the experiment with PUM1 PUF domain R6-KWK it was 4.71 log2 enrichment (interaction score); with PUM1 PUF domain R8-LYW, 2.44 log2 enrichment (interaction score).
As for “GGCUAGAACUAGUGGAUCCCCCGGCGCCCGGCGGCUCGAGCCCGGGUAAGUGUCAAUAGUCUGCAUGCCGCCGGGCGCCAUGCCUGCAGGUCGACUCUAGAAAACAUG”, the binding signal is 4.03 log2 enrichment (interaction score) with PUM1 PUF domain R5-KST, 3.41 log2 enrichment (interaction score) in the experiment with PUM1 PUF domain R5-RPD and 0.29 log2 enrichment (interaction score) with PUM1 PUF domain R5-RNW.
Consider “GGCUAGAACUAGUGGAUCCCCCGGCGCCCGGCGGCUCGAGCCCGGGUAAGUGUGAAUAGUCUGCAUGCCGCCGGGCGCCAUGCCUGCAGGUCGACUCUAGAAAACAUG”, for which the binding signal in the experiment with PUM1 PUF domain R5-RHQ is 4.24 log2 enrichment (interaction score).
Take “GGCUAGAACUAGUGGAUCCCCCGGCGCCCGGCGGCUCGAGCCCGGGUAAGUGAAAAUAGUCUGCAUGCCGCCGGGCGCCAUGCCUGCAGGUCGACUCUAGAAAACAUG”: the binding signal with PUM1 PUF domain R6-RFC is 1.2 log2 enrichment (interaction score); with PUM1 PUF domain R6-IFS, 5.65 log2 enrichment (interaction score).
For “GGCUAGAACUAGUGGAUCCCCCGGCGCCCGGCGGCUCGAGCCCGGGUAAGUGUAAAUCGUCUGCAUGCCGCCGGGCGCCAUGCCUGCAGGUCGACUCUAGAAAACAUG”, the binding signal in the experiment with PUM1 PUF domain R1-GGQ was 1.77 log2 enrichment (interaction score).
“GGCUAGAACUAGUGGAUCCCCCGGCGCCCGGCGGCUCGAGCCCGGGUAAGUGUAAUUAGUCUGCAUGCCGCCGGGCGCCAUGCCUGCAGGUCGACUCUAGAAAACAUG”: the binding signal with PUM1 PUF domain R3-RIG was 2.45 log2 enrichment (interaction score).
For the sequence “GGCUAGAACUAGUGGAUCCCCCGGCGCCCGGCGGCUCGAGCCCGGGUAAGUGUAAGUAGUCUGCAUGCCGCCGGGCGCCAUGCCUGCAGGUCGACUCUAGAAAACAUG”, the binding signal was 3.36 log2 enrichment (interaction score) with PUM1 PUF domain R3-WCL and 3.19 log2 enrichment (interaction score) with PUM1 PUF domain R3-RIG.
For the sequence “GGCUAGAACUAGUGGAUCCCCCGGCGCCCGGCGGCUCGAGCCCGGGUAAGUGUAAAAAGUCUGCAUGCCGCCGGGCGCCAUGCCUGCAGGUCGACUCUAGAAAACAUG”, in the experiment with PUM1 PUF domain R2-LWV, the binding signal was 4.15 log2 enrichment (interaction score).
Take “GGCUAGAACUAGUGGAUCCCCCGGCGCCCGGCGGCUCGAGCCCGGGUAAGUGUAAAUUGUCUGCAUGCCGCCGGGCGCCAUGCCUGCAGGUCGACUCUAGAAAACAUG”: the binding signal in the experiment with PUM1 PUF domain R1-GGQ was 2.33 log2 enrichment (interaction score).
“GGCUAGAACUAGUGGAUCCCCCGGCGCCCGGCGGCUCGAGCCCGGGUAAGCGUAAAUAGUCUGCAUGCCGCCGGGCGCCAUGCCUGCAGGUCGACUCUAGAAAACAUG”: the binding signal with PUM1 PUF domain R8-RHG was 4.32 log2 enrichment (interaction score); in the experiment with PUM1 PUF domain R8-TWK, 2.23 log2 enrichment (interaction score); with PUM1 PUF domain R8-LYW, 3.09 log2 enrichment (interaction score).
For “GGCUAGAACUAGUGGAUCCCCCGGCGCCCGGCGGCUCGAGCCCGGGUAAGUUUAAAUAGUCUGCAUGCCGCCGGGCGCCAUGCCUGCAGGUCGACUCUAGAAAACAUG”, the binding signal with PUM1 PUF domain R7-RRC was 4.95 log2 enrichment (interaction score).
For the sequence “GGCUAGAACUAGUGGAUCCCCCGGCGCCCGGCGGCUCGAGCCCGGGUAAGGGUAAAUAGUCUGCAUGCCGCCGGGCGCCAUGCCUGCAGGUCGACUCUAGAAAACAUG”, in the experiment with PUM1 PUF domain R8-TWK, the binding signal was 3.33 log2 enrichment (interaction score).
Regarding “GGCUAGAACUAGUGGAUCCCCCGGCGCCCGGCGGCUCGAGCCCGGGUAAGUGUUAAUAGUCUGCAUGCCGCCGGGCGCCAUGCCUGCAGGUCGACUCUAGAAAACAUG”, the binding signal with PUM1 PUF domain R5-KST is 2.74 log2 enrichment (interaction score); with PUM1 PUF domain R5-RPD it was 2.4 log2 enrichment (interaction score); with PUM1 PUF domain R5-RNW, 2.82 log2 enrichment (interaction score).
